Reference: PubChem BioAssay AID1159580 (chemical genetic matrix, 2015)
“And” between values parts separate entries of the source, which are not always exact repeats. Identical values can stand only once. In all, about 5,500 compounds went through this assay and about 2,000 (36%) were called active. About 18% were inconclusive and are not listed. Rule as the data show it: active = normalized growth mostly below about 0.91 (no sharp cut-off); inconclusive = no clear call, values can overlap the other calls; inactive = mostly above about 0.92. The list shows a part of the results.

Assay: chemical genetic growth profiling, strain panel (AID 1159580);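 also: tested at 20 µM; growth read once vehicle control cultures reached saturation at 30 °C; 1 = growth at the plate median or of vehicle wells; lower values mean less growth of the strain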
Settings: S. cerevisiae deletion strains, growth OD

Measured: normalized growth

CC1COc2c(N3CCN(C)CC3)c(F)cc3c(=O)c(C(=O)O)cn1c23 (stereo not drawn)
inactive: locus YAL013W, strain DEP1, hits give low values 0.993 | locus YAL021C, strain ccr4, hits give low values 0.99 | locus YAL026C, strain drs2, hits give low values 0.987 | locus YAL030W, strain snc1, hits give low values 0.988 | locus YAL040C, strain CLN3, hits give low values 1.03 | locus YBL061C, strain skt5, hits give low values 0.983 | locus YBR009C, strain hhf1, hits give low values 1 | locus YBR021W, strain FUR4, hits give low values 1.01 | locus YBR023C, strain chs3, hits give low values 0.98 | locus YBR171W, strain sec66, hits give low values 0.964 | locus YBR229C, strain ROT2, hits give low values 1.01 | locus YBR231C, strain swc5, hits give low values 0.991 | locus YBR279W, strain paf1, hits give low values 0.992 | locus YCL011C, strain gbp2, hits give low values 0.98 | locus YCL016C, strain dcc1, hits give low values 0.985 | locus YCL029C, strain bik1, hits give low values 1.01 | locus YCL061C, strain MRC1 (second series), hits give low values 1 | locus YCL061C, strain MRC1, hits give low values 0.982 | locus YCL069W, strain vba3, hits give low values 0.99 | locus YCR088W, strain abp1, hits give low values 0.986 | locus YDL005C, strain med2, hits give low values 0.974 | locus YDL035C, strain GPR1, hits give low values 1.03 | locus YDL040C, strain nat1, hits give low values 0.988 | locus YDL074C, strain BRE1, hits give low values 1.02 | locus YDL101C, strain DUN1, hits give low values 1.01 | locus YDL134C, strain PPH21, hits give low values 1.01 | locus YDL185W, strain tfp1, hits give low values 1.05 | locus YDL192W, strain arf1, hits give low values 1.01 | locus YDR001C, strain nth1, hits give low values 0.982 | locus YDR069C, strain doa4, hits give low values 1.01 | locus YDR101C, strain arx1, hits give low values 1 | locus YDR137W, strain rgp1, hits give low values 0.954 | locus YDR159W, strain sac3, hits give low values 1.01 | locus YDR162C, strain NBP2, hits give low values 1.01 | locus YDR195W, strain ref2 0.996 | locus YDR297W, strain sur2, hits give low values 0.985 | locus YDR318W, strain mcm21, hits give low values 1.01 | locus YDR334W, strain swr1, hits give low values 0.975 | locus YDR335W, strain msn5, hits give low values 0.997 | locus YDR363W, strain ESC2, hits give low values 1.01 | locus YDR388W, hits give low values 1.01 | locus YDR392W, strain spt3, hits give low values 0.903 | locus YDR502C, strain sam2, hits give low values 1.01 | locus YEL003W, strain gim4, hits give low values 1 | locus YEL037C, strain rad23, hits give low values 0.979 | locus YEL061C, strain CIN8 (second series), hits give low values 0.985 | locus YEL061C, strain CIN8, hits give low values 1.01 | locus YER002W, strain NOP16, hits give low values 0.981 | locus YER015W, strain faa2, hits give low values 0.99 | locus YER016W, strain bim1, hits give low values 1.01 | locus YER110C, hits give low values 1.02 | locus YER111C, strain swi4, hits give low values 0.983 | locus YER155C, strain BEM2 (second series), hits give low values 0.978 | locus YER155C, strain BEM2, hits give low values 1.01 | locus YER167W, strain BCK2, hits give low values 1.01 | locus YFR010W, strain ubp6, hits give low values 0.978 | locus YGL078C, strain dbp3, hits give low values 1.01 | locus YGL086W, strain mad1, hits give low values 1 | locus YGL167C, strain pmr1, hits give low values 0.985 | locus YGL173C, strain kem1, hits give low values 0.975 | locus YGL227W, strain vid30, hits give low values 0.991 | locus YGL240W, strain doc1, hits give low values 0.996 | locus YGL248W, strain PDE1, hits give low values 1 | locus YGL253W, strain hxk2, hits give low values 0.995 | locus YGR135W, strain pre9, hits give low values 1.01 | locus YGR229C, strain SMI1, hits give low values 1.03 | locus YGR252W, strain gcn5, hits give low values 1.01 | locus YHR013C, strain ard1, hits give low values 0.961 | locus YHR027C, strain rpn1, hits give low values 0.986 | locus YHR030C, strain SLT2, hits give low values 1.01 and 0.988 | locus YHR079C, strain IRE1 (second series), hits give low values 1.01 | locus YHR079C, strain IRE1, hits give low values 0.988 | locus YHR094C, strain hxt1, hits give low values 1.02 | locus YHR129C, strain ARP1, hits give low values 1 | locus YHR142W, strain chs7, hits give low values 0.956 | locus YHR200W, strain rpn10, hits give low values 1.01 | locus YIL066C, strain RNR3, hits give low values 1.01 | locus YIL073C, strain SPO22, hits give low values 1.1 | locus YIL125W, strain kgd1, hits give low values 1.01 | locus YIR030C, strain dcg1, hits give low values 1.01 | locus YJL092W, strain hpr5, hits give low values 0.983 | locus YJL095W, strain BCK1 (second series), hits give low values 0.993 | locus YJL095W, strain BCK1, hits give low values 1 and 0.976 | locus YJL115W, strain asf1, hits give low values 0.971 | locus YJL129C, strain trk1, hits give low values 0.987 | locus YJL134W, strain LCB3, hits give low values 1.01 | locus YJL154C, strain vps35, hits give low values 0.982 | locus YJL164C, strain tpk1, hits give low values 0.987 | locus YJL166W, strain qcr8, hits give low values 0.969 | locus YJL168C, strain set2, hits give low values 1.01 | locus YJL187C, strain SWE1 (second series), hits give low values 1 | locus YJL187C, strain SWE1, hits give low values 0.987 | locus YJR043C, strain POL32, hits give low values 1.02
